Test results reported in PubChem BioAssay (Tox21).
Results filed as inconclusive are left out. Active and inactive are the calls of the source. Unless noted, the call rests on the fitted dose curve; in most records, active means well fitted curve in the direction sought with a large enough effect in the repeat runs; inconclusive means weak or mixed curves; inactive means no such curve, though single readings can be large; an effect the other way counts as inactive or inconclusive.

Legend:
[1] = qHTS assay to identify small molecule antagonists of the thyroid receptor (TR) signaling pathway (AID 743065); further: nearly all actives have a fitted effect of over 55% in size
Summary of the method: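 GH3.TRE-Luc rat pituitary cells (two TREs driving luciferase) were dosed with compound, then stimulated with 1 nM T3 (final) for 23.5 h at 37 C. ONE-Glo luminescence was the read-out, with CellTiter-Fluor fluorescence as the cytotoxicity counter-screen.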

[2] = tested on: thyroid hormone receptor (rat, GH3 cells); assay: qHTS assay to identify small molecule agonists of the thyroid receptor (TR) signaling pathway (AID 743066; calls by dose curve)
[3] = target: Estrogen receptor (Homo sapiens) (UniProt P03372); assay: qHTS assay to identify small molecule antagonists of the estrogen receptor alpha (ER-alpha) signaling pathway (AID 743069; active means well fitted curve in the direction sought with a large enough effect in the signal ratio in the repeat runs, not every such curve was filed as active; the % refers to the signal ratio)
Sequence of Estrogen receptor (Homo sapiens) (P03372 whole entry, looked up): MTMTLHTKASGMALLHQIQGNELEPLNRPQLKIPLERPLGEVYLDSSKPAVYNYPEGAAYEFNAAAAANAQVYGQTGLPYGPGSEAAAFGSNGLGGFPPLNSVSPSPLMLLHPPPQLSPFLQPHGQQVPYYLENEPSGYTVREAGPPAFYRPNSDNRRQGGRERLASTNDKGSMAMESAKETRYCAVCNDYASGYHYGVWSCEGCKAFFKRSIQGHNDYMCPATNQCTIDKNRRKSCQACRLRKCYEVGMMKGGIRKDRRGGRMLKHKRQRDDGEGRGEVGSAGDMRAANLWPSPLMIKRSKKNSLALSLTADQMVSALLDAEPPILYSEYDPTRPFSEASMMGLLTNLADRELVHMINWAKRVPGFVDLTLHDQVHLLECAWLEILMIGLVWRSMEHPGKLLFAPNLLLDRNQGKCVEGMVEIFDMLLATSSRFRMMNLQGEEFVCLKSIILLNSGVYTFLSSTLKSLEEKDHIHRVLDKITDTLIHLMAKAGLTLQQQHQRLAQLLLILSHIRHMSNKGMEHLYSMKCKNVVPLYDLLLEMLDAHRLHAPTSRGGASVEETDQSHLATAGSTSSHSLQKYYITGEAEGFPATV
Summary of the method: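 Reporter cells (ER-alpha-bla, HEK293 background) are conditioned overnight in stripped-serum medium (2% charcoal-stripped FBS). Compound and 17beta-estradiol exposure runs 18 hr at 37C, 5% CO2.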

[4] = qHTS assay to identify small molecule antagonists of the estrogen receptor alpha (ER-alpha) signaling pathway - cell viability counter screen (AID 743074; calls by dose curve;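 further: HEK293 cells carrying ER-alpha-UAS-bla reporter stimulated with 17beta-estradiol; nearly all actives have a fitted effect of over 45% in size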)
[5] = target: Estrogen receptor (Homo sapiens) (UniProt P03372); assay: qHTS assay to identify small molecule agonists of the estrogen receptor alpha (ER-alpha) signaling pathway (AID 743075; calls by dose curve;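 further: HEK293 GripTite cells with ER-alpha and UAS-driven beta-lactamase reporter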)
[6] = target: Estrogen receptor (Homo sapiens) (UniProt P03372); assay: qHTS assay to identify small molecule agonists of the estrogen receptor alpha (ER-alpha) signaling pathway using the BG1 cell line (AID 743079); settings: BG1Luc4E2 cells, ERE-luciferase agonist, 22 h; activation: at 70.3 µM (top of the series) unless noted; further: nearly all actives have a fitted effect of over 20% in size
[7] = qHTS assay to identify small molecule antagonists of the estrogen receptor alpha (ER-alpha) signaling pathway using the BG1 cell line (AID 743080; calls by dose curve;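 further: BG1 cells stimulated with 17beta-estradiol alongside compound; nearly all actives have a fitted effect of over 25% in size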)
Summary of the method: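 BG1Luc4E2, endogenous ER-alpha, 4xERE-luc; 5 d charcoal-stripped FBS, phenol red free; 24 h plating; cpd + 17beta-estradiol 21.5 h, 37 C/5% CO2; CellTiter-Fluor viability 30 min, then ONE-Glo luciferase 30 min RT.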

[8] = qHTS assay to identify small molecule antagonists of the estrogen receptor alpha (ER-alpha) signaling pathway using the BG1 cell line - cell viability counter screen (AID 743081);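 further: compound given together with 17beta-estradiol as the ER stimulus; nearly all actives have a fitted effect of over 45% in size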
[9] = target: Aromatase (Homo sapiens) (UniProt P11511); assay: qHTS assay to identify aromatase inhibitors (AID 743083); further: nearly all actives have a fitted effect of over 55% in size
Sequence of Aromatase (Homo sapiens) (P11511 whole entry, looked up): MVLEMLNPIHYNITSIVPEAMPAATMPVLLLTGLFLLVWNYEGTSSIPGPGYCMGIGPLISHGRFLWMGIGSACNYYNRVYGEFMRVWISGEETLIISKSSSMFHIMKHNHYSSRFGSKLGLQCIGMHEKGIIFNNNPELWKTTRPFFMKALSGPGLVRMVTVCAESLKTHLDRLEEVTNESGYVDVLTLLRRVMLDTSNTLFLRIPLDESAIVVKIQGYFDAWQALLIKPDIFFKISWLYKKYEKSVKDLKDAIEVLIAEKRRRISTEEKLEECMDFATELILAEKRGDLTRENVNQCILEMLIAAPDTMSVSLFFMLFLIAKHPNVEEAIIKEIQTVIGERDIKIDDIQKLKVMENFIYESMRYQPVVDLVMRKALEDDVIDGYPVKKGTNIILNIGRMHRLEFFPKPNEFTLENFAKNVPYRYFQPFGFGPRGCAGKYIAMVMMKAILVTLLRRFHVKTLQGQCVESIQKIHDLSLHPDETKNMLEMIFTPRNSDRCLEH

[10] = qHTS assay to identify aromatase inhibitors - cell viability counter screen (AID 743084);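 further: cells stimulated with testosterone during compound exposure; nearly all actives have a fitted effect of over 55% in size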
[11] = target: Aryl hydrocarbon receptor (Homo sapiens) (UniProt P35869); assay: qHTS assay to identify small molecule that activate the aryl hydrocarbon receptor (AhR) signaling pathway (AID 743085);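 further: HG2L7.5c1 human HepG2 liver cells with stably integrated DRE-driven firefly reporter; nearly all actives have a fitted effect of over 15% in size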
Sequence of Aryl hydrocarbon receptor (Homo sapiens) (P35869 whole entry, looked up): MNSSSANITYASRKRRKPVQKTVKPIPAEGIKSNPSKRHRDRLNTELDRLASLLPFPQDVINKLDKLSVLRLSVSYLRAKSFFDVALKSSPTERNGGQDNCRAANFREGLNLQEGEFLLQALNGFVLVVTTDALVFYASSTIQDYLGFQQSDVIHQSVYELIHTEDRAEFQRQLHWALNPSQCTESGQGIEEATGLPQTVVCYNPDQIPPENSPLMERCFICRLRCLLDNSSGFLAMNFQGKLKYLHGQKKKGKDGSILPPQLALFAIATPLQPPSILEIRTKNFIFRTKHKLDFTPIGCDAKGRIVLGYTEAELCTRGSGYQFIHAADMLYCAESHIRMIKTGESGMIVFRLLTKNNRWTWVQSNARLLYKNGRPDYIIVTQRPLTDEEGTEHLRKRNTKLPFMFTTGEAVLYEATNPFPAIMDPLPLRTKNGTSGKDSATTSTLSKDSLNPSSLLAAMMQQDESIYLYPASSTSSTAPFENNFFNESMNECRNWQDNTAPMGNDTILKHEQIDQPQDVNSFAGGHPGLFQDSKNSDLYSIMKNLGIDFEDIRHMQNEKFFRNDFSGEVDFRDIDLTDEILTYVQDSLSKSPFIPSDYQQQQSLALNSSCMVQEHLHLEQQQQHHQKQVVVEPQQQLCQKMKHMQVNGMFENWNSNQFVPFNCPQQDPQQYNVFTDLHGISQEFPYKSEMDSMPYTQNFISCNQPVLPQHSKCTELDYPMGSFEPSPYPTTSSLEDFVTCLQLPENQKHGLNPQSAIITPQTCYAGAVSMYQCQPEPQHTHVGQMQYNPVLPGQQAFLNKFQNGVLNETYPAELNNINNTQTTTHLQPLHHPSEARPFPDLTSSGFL
Summary of the method: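 HepG2 cells (HG2L7.5c1) stably carrying a firefly luciferase reporter driven by 20 dioxin responsive elements were exposed to compound for 24 h at 37C after a 5 h settling period; luminescence rise (ONE-Glo) indicated activation.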

[12] = qHTS assay to identify small molecule that activate the aryl hydrocarbon receptor (AhR) signaling pathway - cell viability counter screen (AID 743086);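 further: HepG2 liver cells carrying the AhR DRE luciferase reporter; nearly all actives have a fitted effect of over 45% in size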
Summary of the method: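 HepG2-AhR-luc (HG2L7.5c1) cells, 4000/well, treated 24 h at 37 C with compound; viability measured as CellTiter-Fluor fluorescence after 30 min in the same wells as the luciferase read.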

[13] = target: Peroxisome proliferator-activated receptor gamma (Homo sapiens) (UniProt P37231); assay: qHTS assay to identify small molecule agonists of the peroxisome proliferator-activated receptor gamma (PPARg) signaling pathway (AID 743094; active means well fitted activation curve with a large enough effect in the signal ratio in the repeat runs, not every such curve was filed as active; the % refers to the signal ratio)
Sequence of Peroxisome proliferator-activated receptor gamma (Homo sapiens) (P37231 whole entry, looked up): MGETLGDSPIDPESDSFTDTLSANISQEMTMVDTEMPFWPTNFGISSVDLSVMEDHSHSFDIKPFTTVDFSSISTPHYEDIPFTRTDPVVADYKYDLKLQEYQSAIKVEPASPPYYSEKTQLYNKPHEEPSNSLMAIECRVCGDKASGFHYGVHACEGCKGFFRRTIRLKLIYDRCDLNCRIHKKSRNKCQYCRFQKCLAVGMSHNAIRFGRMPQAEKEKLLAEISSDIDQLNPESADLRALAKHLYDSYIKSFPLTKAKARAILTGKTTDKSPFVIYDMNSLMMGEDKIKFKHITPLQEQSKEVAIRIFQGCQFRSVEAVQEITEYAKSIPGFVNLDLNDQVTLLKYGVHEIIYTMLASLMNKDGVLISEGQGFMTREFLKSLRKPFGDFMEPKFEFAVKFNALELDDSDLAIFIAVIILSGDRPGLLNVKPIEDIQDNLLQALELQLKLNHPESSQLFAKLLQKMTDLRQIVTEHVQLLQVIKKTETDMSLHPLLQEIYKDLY
Summary of the method: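 GeneBLAzer PPARg UAS-bla HEK293H cells carrying a stably integrated beta-lactamase reporter were pre-incubated 5 h at 37C, then exposed to compounds in DMSO for 17 h at 37C; LiveBLAzer B/G FRET substrate was added for 1 h at room temperature and fluorescence read.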

[14] = target: Peroxisome proliferator-activated receptor gamma (Homo sapiens) (UniProt P37231); assay: qHTS assay to identify small molecule antagonists of the peroxisome proliferator-activated receptor gamma (PPARg) signaling pathway (AID 743191; calls by dose curve; further: nearly all actives have a fitted effect of over 30% in size)
Summary of the method: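 GeneBLAzer PPARg UAS-bla HEK293H cells, 5 h post-plating, exposed to compounds 17 h at 37C. LiveBLAzer B/G FRET substrate added for 1 h at room temperature; beta-lactamase reporter read by fluorescence intensity.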

[15] = qHTS assay to identify small molecule antagonists of the peroxisome proliferator-activated receptor gamma (PPARg) signaling pathway - cell viability counter screen (AID 743194); settings: Potency: co-treated with 50 nM rosiglitazone unless noted; further: nearly all actives have a fitted effect of over 55% in size
Summary of the method: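 Cytotoxicity counter screen in PPARg-bla HEK293H cells, same wells as reporter assay. Compounds plus 50 nM rosiglitazone (final) for 17 h at 37 C, then viability read by CellTiter-Glo luminescence.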

[16] = qHTS assay for small molecule agonists of the antioxidant response element (ARE) signaling pathway - cell viability counter screen (AID 743203; calls by dose curve; further: nearly all actives have a fitted effect of over 55% in size)
Summary of the method: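 CellSensor ARE-bla HepG2 cells, 2,000 per well, rested 5 hrs at 37C/5% CO2, then exposed to compound in DMSO for 16 hrs; viability read as CellTiter-Glo luminescence after 30 min at room temperature, in the reporter wells.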

[17] = qHTS assay for small molecule activators of the heat shock response signaling pathway - cell viability counter screen (AID 743209); further: nearly all actives have a fitted effect of over 50% in size
Summary of the method: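 CellSensor HSE-bla HeLa cells, plated overnight at 37 C/5% CO2, were exposed to compounds in DMSO for 5 h at 37 C. Viability was then read in the same wells by CellTiter-Glo luminescence after 30 min at room temperature.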

[18] = qHTS assay for small molecule activators of the heat shock response signaling pathway (AID 743210; active means well fitted activation curve with a large enough effect in the signal ratio in the repeat runs, with a control signal flat, not every such curve was filed as active; the % refers to the signal ratio;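 further: HeLa cells with beta-lactamase reporter driven by heat shock elements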)
Summary of the method: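 Quantitative high-throughput format using an engineered HeLa line in which heat shock response elements drive beta-lactamase; after 5 h with compound, cells received a B/G FRET substrate and fluorescence was read.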

[19] = qHTS assay to identify small molecule agonists of the peroxisome proliferator-activated receptor delta (PPARd) signaling pathway - cell viability counter screen (AID 743211); further: nearly all actives have a fitted effect of over 55% in size
Summary of the method: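 PPARd-bla HEK293H cells (UAS-beta-lactamase reporter) were treated with compounds for 17 h at 37 C. Viability was then read in the same wells by CellTiter-Glo luminescence after 30 min at room temperature.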

[20] = qHTS assay for small molecule agonists of the antioxidant response element (ARE) signaling pathway (AID 743202; active means well fitted activation curve with a large enough effect in the signal ratio in the repeat runs, not every such curve was filed as active; the % refers to the signal ratio)
Summary of the method: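 Agonist mode reporter screen: HepG2 cells with ARE-controlled beta-lactamase are incubated with test compounds for 16 h at 37 C, and beta-lactamase activity is measured as fluorescence of cleaved B/G FRET substrate.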

Measured: Potency

CC(=O)C(C)C
not listed: [20]
inactive: all other assays above

N#CCC(=O)O
not listed: [17]
inactive: all other assays above

O=Cc1ccc(CO)o1
not listed: [17] | [19]
inactive: all other assays above

CC(C)=CCC/C(C)=C/C=O
not listed: [19]
inactive: all other assays above

COC(=O)CCCCC(=O)OC
not listed: [17]
inactive: all other assays above

OCC(CO)(CO)CO
not listed: [17] | [19]
inactive: all other assays above

Cc1ccncc1
inactive: all assays above

Cc1cc(C)cc(O)c1
not listed: [14] | [17] | [19]
inactive: all other assays above
